This is an account of results in PubChem BioAssay.

The source made the active and inactive calls.

Assay [1] is described as follows: E. coli DRC41 culture turbidity changes, primary screen, E. coli filamentation inducer project, strain DRC41, OD650, 48 h (AID 1152).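 Note: E. coli MC1000 strain DRC41 lacking acrAB efflux pump and sulA.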 As to conditions: E. coli DRC41 (acrAB sulA), higher = more signal, called active from +8 up or from −8 down.
Assay [2] in a line: small-molecule binders of probe aLefty1, primary screen, biochemical, small-molecule microarray, 635/667 nm fluorescence (AID 1153).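 Note: score merges spot fluorescence with signal-to-noise ratio from the scanned slide images.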 The following applies: higher = more signal.
Assay [3] can be described thus: PSAC antagonists in infected red cells, primary screen, cell-based, P. falciparum Indochina, OD700, 1 h (AID 1154). The following applies: P. falciparum Indochina infected RBC osmotic lysis, higher = more signal, called active from +8 up or from −8 down.
Assay [4] is described as follows: PSAC antagonists in infected red cells, primary screen, cell-based, P. falciparum Indochina, OD700, 2 h (AID 1155).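 Note: lysis reports solute entry through the parasite surface anion channel PSAC; channel blockers reduce lysis of infected cells.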 The following applies: P. falciparum Indochina infected erythrocytes, osmotic lysis OD700; higher = more signal, called active from +8 up or from −8 down.
A short description of assay [5]: osmotic lysis modulators in infected erythrocytes, primary screen, PSAC antagonist project, cell-based, P. falciparum Indochina, OD700, 3 h (AID 1156). The following applies: higher = more signal, called active from +8 up or from −8 down.
Assay [6] in a line: PSAC antagonists in infected red cells, primary screen, cell-based, P. falciparum Indochina, OD700, 18 h (AID 1157). As to conditions: P. falciparum Indochina infected erythrocytes, osmotic lysis OD700, 18 h; higher = more signal, called active from +8 up or from −8 down.
The nature of assay [7]: modulators of S6 phosphorylation in cells, primary screen, cell-based, A549, cytoblot, luminescence, serum-stimulated (AID 1158).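 Note: serum-stimulated A549 lung adenocarcinoma cells; signal is phosphorylated S6 detected by cytoblot immunostaining with HRP secondary.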 As to conditions: A549 phospho-S6 cytoblot, 5 h, higher = more signal.
The target of assay [8] is NADPH oxidase 2 (Homo sapiens) (UniProt P04839). The assay is described as follows: NOX2-dependent H2O2 signal modulators, primary screen, NOX inhibitor project, cell-based, HEK293-NOX2, PMA-stimulated, Amplex Red fluorescence (AID 1159). Note: test concentration not given here. As to conditions: 45 min, higher = more signal, called active from +8 up or from −8 down.
The target of assay [9] is NADPH oxidase 4 (Homo sapiens) (UniProt Q9NPH5). The assay is described as follows: NOX4-dependent H2O2 signal modulators, primary screen, NOX inhibitor project, cell-based, HEK293-NOX4, tetracycline-induced, Amplex Red fluorescence (AID 1160). The following applies: 45 min, higher = more signal, called active from +8 up or from −8 down.
Assay [10] addresses NADPH oxidase 5 (Homo sapiens) (UniProt Q96PH1). Kind of assay: NOX5-dependent H2O2 signal modulators, primary screen, NOX inhibitor project, cell-based, HEK293-NOX5, Amplex Red fluorescence (AID 1161). As to conditions: HEK293-NOX5, ionomycin, 45 min, higher = more signal.

Chain of NADPH oxidase 2 (Homo sapiens) (P04839 whole entry, looked up): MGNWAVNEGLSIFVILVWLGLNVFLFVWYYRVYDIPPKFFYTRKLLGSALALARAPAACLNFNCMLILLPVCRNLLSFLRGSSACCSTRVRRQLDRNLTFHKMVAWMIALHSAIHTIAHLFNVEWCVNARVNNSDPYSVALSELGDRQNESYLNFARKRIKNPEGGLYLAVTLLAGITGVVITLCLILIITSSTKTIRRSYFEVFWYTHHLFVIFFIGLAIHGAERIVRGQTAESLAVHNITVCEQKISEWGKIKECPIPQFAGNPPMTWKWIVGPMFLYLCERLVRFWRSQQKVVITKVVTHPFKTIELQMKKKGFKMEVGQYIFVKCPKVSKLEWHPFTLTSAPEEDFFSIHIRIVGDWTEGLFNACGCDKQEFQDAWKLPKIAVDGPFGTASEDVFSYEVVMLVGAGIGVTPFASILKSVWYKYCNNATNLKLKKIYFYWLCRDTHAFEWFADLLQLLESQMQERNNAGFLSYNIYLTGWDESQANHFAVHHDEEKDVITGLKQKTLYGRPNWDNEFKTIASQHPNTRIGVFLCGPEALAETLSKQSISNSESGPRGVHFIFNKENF
Chain of NADPH oxidase 4 (Homo sapiens) (Q9NPH5 whole entry, looked up): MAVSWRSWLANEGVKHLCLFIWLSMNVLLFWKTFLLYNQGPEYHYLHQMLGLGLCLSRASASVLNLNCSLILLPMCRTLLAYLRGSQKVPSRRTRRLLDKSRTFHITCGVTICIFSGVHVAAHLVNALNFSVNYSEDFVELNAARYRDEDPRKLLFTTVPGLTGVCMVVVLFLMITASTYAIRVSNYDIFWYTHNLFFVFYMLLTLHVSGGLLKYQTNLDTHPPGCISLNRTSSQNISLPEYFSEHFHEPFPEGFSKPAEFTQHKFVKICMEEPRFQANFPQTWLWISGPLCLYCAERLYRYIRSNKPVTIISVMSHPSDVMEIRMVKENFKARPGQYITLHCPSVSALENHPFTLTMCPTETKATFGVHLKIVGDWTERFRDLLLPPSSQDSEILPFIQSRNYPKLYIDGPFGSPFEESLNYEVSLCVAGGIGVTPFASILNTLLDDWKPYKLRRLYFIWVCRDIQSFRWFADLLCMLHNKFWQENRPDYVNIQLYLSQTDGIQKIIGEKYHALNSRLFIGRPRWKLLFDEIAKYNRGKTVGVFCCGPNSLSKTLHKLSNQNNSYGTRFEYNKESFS
Chain of NADPH oxidase 5 (Homo sapiens) (Q96PH1 whole entry, looked up): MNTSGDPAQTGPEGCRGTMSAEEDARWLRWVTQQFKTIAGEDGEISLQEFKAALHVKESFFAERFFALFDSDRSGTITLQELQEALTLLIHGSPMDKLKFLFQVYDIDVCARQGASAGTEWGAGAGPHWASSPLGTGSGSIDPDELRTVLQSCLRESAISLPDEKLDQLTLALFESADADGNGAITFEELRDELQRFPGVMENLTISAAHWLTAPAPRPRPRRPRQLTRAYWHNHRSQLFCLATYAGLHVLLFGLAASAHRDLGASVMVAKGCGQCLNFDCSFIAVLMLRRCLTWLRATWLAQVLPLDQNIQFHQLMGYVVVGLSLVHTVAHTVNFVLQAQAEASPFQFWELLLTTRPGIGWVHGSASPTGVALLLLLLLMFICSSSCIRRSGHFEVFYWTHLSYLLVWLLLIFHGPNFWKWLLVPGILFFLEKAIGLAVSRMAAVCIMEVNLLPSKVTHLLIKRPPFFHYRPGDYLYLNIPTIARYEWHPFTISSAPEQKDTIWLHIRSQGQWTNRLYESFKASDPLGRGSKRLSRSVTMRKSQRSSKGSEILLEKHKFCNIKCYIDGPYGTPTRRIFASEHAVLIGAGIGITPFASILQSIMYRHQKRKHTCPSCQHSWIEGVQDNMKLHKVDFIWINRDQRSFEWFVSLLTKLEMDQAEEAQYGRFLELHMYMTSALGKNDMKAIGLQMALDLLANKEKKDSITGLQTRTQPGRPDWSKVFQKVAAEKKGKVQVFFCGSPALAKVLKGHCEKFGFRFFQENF

Turning to `COC(=O)[C@]1(CCC(=O)OC(C)(C)C)N=C(c2ccc(OCCCO)cc2)O[C@@H]1c1ccccc1CN=[N+]=[N-]`, the z-score in [1] is -1.68 (inactive); in [3], 30.3 (active); in [4], 28.3 (active); in [5] it was -0.615 (inactive); in assay [6], 5.71 (inactive); in [7] it was -0.0021. Moreover, the z-score in assay [8] was -3.48 (inactive); in [9], -1.72 (inactive); in [10], -2.41. The composite z-score in [2] amounted to 0.235.
For `Cc1ccc(S[C@]2(C(=O)NCCCN(C)C)CC(=O)N(Cc3cc(C(F)(F)F)cc(C(F)(F)F)c3)[C@@H]2c2ccc(CO)cc2I)cc1`, the z-score in [1] is 0.272 (inactive); in assay [3], 3.48 (inactive); in [4] it was 1.12 (inactive); in assay [5] it was -1.36 (inactive); in assay [6], 0.303 (inactive); in [7], -0.232. The z-score in assay [8] is 1.28 (inactive); in [9], -1.25 (inactive); in [10], 2.43. The composite z-score in assay [2] came out at 1.37.
As for `CC#CC(=O)Oc1ccccc1C=CC(=O)OCC`, the z-score is -0.158 (inactive) in [1]; 8.09 (active) in assay [3]; 1.47 (inactive) in assay [4]; 0.692 (inactive) in assay [5]; 0.903 (inactive) in assay [6]; -0.275 in assay [7]. For the same compound, the z-score in assay [8] is -0.405 (inactive); in assay [9] it was -0.806 (inactive); in assay [10], 1.8. In assay [2], this compound showed a composite z-score of -0.0011.
Take `CC(C)NC(=O)[C@@]1(C)c2ccccc2C(=O)N(Cc2cc(C(F)(F)F)cc(C(F)(F)F)c2)[C@H]1c1ccc(CO)cc1`: the z-score in assay [1] was -0.204 (inactive); in [3], 11.8 (active); in assay [4] it was 1.66 (inactive); in assay [5], 1.35 (inactive); in [6] it was 0.377 (inactive); in assay [7], 0.401. The z-score in assay [8] was -1.13 (inactive); in [9], 0.154 (inactive); in [10] it was 0.685. This compound also displayed a composite z-score in assay [2] of 0.0328.
For `C=CCNC(=O)[C@H]1[C@@H]2C(=O)O[C@@H](c3ccccc3)[C@@H](c3ccccc3)N2[C@@H](c2ccccc2OCCO)[C@]12C(=O)Nc1ccc(C#CCC(C(=O)OC)C(=O)OC)cc12`, the z-score is 0.0038 (inactive) in assay [1]; 5.08 (inactive) in assay [3]; 1.84 (inactive) in assay [4]; -0.223 (inactive) in assay [5]; 0.909 (inactive) in assay [6]; -0.318 in [7]. Moreover, the figures for the z-score in assay [8], in [9] and in [10] were 1.62 (inactive), 0.834 (inactive) and 1.5, respectively. The same compound showed a composite z-score in assay [2] of 0.924.
As for `CCOC(=O)C[C@H]1[C@H](OC(=O)c2ccc(C(=O)c3ccccc3)cc2)[C@@H](NC(=O)c2ccccc2)c2cc(OCCCO)ccc2N1C(=O)c1ccc2ccccc2n1`, the z-score is 0.181 (inactive) in assay [1]; 2.66 (inactive) in assay [3]; 0.748 (inactive) in assay [4]; -0.2 (inactive) in [5]; 0.454 (inactive) in [6]; -0.0519 in assay [7]. Further, the z-score is -1.14 (inactive) in [8], 0.923 (inactive) in assay [9] and 1.94 in assay [10]. For the same compound, the composite z-score in [2] is -0.328.
As for `NCCCCCCNC(=O)[C@@H]1C[C@@H]2C(=O)NCC(=O)N2[C@@H]1c1ccc(O)cc1`, the z-score in assay [1] was 0.812 (inactive); in assay [3] it was 0.846 (inactive); in [4] it was 1.04 (inactive); in assay [5] it was 4.22 (inactive); in [6] it was 0.497 (inactive); in assay [7], 0.257. For the same compound, the values for the z-score in [8], in assay [9] and in [10] were -0.302 (inactive), 0.4 (inactive) and 0.182, respectively. The composite z-score in assay [2] was -0.0126.
Take `COc1ccc([Si](C)(C)[C@@H]2[C@@H](CC(=O)N3CCC[C@H]3CO)O[C@]3(C(=O)N(c4ccccc4)c4ccccc43)[C@H]2C)cc1`: the z-score in assay [1] is 2.66 (inactive); in assay [3], 0.616 (inactive); in [4], -0.748 (inactive); in assay [5], 1.1 (inactive); in assay [6], -1.44 (inactive); in assay [7], 0.499. The z-score in assay [8] is 2.54 (inactive); in assay [9], 1.74 (inactive); in [10], 2.4. The compound further gave a composite z-score in assay [2] of -0.0718.
Take `C=CCNC(=O)[C@@H]1[C@H]2C(=O)O[C@H](c3ccccc3)[C@H](c3ccccc3)N2[C@H](c2ccc(OCCO)cc2)[C@@]12C(=O)Nc1ccc(C#CCC(C(=O)OC)C(=O)OC)cc12`: the z-score is 1.13 (inactive) in assay [1]; 5.24 (inactive) in assay [3]; 1.59 (inactive) in [4]; 1.28 (inactive) in [5]; 0.653 (inactive) in assay [6]; -0.186 in assay [7]. Further, the z-score in assay [8] is 2.32 (inactive); in assay [9], 0.186 (inactive); in assay [10], 0.236. Also, the composite z-score in assay [2] came out at 0.0973.
As for `NC(=O)NCC#Cc1ccc2c(c1)[C@]1(C(=O)N2)[C@H](C(N)=O)[C@H]2C(=O)O[C@H](c3ccccc3)[C@H](c3ccccc3)N2[C@@H]1c1ccc(O)cc1`, the z-score in [1] was 0.0502 (inactive); in assay [3] it was 0.271 (inactive); in assay [4], 0.436 (inactive); in assay [5] it was 0.471 (inactive); in [6], 0.124 (inactive); in assay [7], 0.226. In addition, the figures for the z-score in assay [8], in assay [9] and in assay [10] were 0.122 (inactive), -0.519 (inactive) and -0.479, respectively. Further, in [2], the composite z-score turned out to be 1.73.
Regarding `CC(C)N1C(=O)c2ccccc2[C@](C)(C(=O)NCCN2CCOCC2)[C@@H]1c1ccc(CO)cc1`, the z-score is -0.469 (inactive) in assay [1]; 2.19 (inactive) in assay [3]; 0.0259 (inactive) in assay [4]; 0.914 (inactive) in assay [5]; 0.426 (inactive) in assay [6]; -0.522 in assay [7]. Further, the z-score in assay [8] was 1.05 (inactive); in assay [9], 0.627 (inactive); in assay [10], 0.283. Further, the composite z-score in [2] is 0.0451.
As for `COCCCNC(=O)[C@@]1(C)c2ccccc2C(=O)N(C(C)C)[C@H]1c1ccc(CO)cc1`, the z-score was -0.794 (inactive) in assay [1]; 0.877 (inactive) in [3]; -0.057 (inactive) in assay [4]; 0.386 (inactive) in [5]; 0.743 (inactive) in assay [6]; -0.504 in [7]. Moreover, the z-score in [8] is -0.636 (inactive); in assay [9], 0.43 (inactive); in [10], -0.249. This compound also had a composite z-score in assay [2] of 0.163.
On to `C=C[C@H](CO[Si](CC)(CC)CC)N(Cc1ccc(OC(C)=O)c(OC)c1)S(=O)(=O)c1ccc(Br)cc1`, for which the z-score was 0.719 (inactive) in assay [1]; -0.0878 (inactive) in assay [3]; -0.231 (inactive) in assay [4]; -0.738 (inactive) in assay [5]; -1.39 (inactive) in [6]; 0.674 in assay [7]. Also, the z-score in assay [8] is -2 (inactive); in assay [9] it was -0.928 (inactive); in assay [10] it was -1.27. The composite z-score in assay [2] came out at 0.698.
